Compound activity as filed in PubChem.
TDP1 block: TDP1 (human) enzyme inhibition; recombinant TDP1, AlphaScreen DNA substrate cleavage; Potency, µM (top dose mostly 130 µM), without a hit: at the highest dose activity change, negative = inhibition, actives largely listed as inhibitors; hit rate 0.28% among 350,000; AID 485290; further: potency means the concentration at half of the fitted maximal effect; on the % scale 0 is the no-effect control and ±100 the full control effect; nearly all actives have a fitted effect of over 40% in size
Target sequence (Q9NUW8 whole entry, looked up): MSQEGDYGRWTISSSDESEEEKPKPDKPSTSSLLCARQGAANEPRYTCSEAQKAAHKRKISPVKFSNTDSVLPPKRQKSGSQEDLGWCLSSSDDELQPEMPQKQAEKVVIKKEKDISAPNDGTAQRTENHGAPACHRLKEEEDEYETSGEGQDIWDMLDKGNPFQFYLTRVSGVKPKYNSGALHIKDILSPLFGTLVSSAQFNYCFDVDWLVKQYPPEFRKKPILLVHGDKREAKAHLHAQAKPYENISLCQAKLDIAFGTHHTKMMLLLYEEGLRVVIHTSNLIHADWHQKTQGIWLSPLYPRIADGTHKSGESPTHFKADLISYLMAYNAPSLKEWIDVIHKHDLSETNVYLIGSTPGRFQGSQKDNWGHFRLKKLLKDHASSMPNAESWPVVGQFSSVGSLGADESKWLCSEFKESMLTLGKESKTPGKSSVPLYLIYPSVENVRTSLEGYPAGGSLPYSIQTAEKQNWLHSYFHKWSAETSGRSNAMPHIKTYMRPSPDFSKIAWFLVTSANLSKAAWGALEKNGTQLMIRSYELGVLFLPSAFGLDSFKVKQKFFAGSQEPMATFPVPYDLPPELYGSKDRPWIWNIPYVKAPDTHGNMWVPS
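Tdp1 1 nM final; 15 min RT w/ cpd; substrate 15 nM, 5 min; beads 10 ug/ml, 10 min; AlphaScreen read. Neg ctrl: no enzyme.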
DT40 TDP1 CPT: DT40-hTDP1 cell growth loss with CPT; AID 686979; Potency, µM (series often up to 46.2 µM), inactives show at the highest dose activity change, negative = growth inhibition, hits mostly inhibitors; hit rate 12% among 420,000; chicken DT40 Tdp1-/-;hTDP1 cells + 20 nM CPT, ATP luminescence, 48 h; further: potency means the concentration at half of the fitted maximal effect; on the % scale 0 is the no-effect control and ±100 the full control effect; nearly all actives have a fitted effect of over 55% in size
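Chicken DT40 Tdp1-/- cells stably complemented with human TDP1 were seeded at 400 cells/well in medium containing 20 nM camptothecin, exposed to pin-transferred compounds, and grown at 37 °C for at least 48 hr. Viability was read as ATP luminescence.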
HepG2 tox: HepG2 cytotoxicity, counter-screen for TGF-b inhibitors. hit rate 0.76% among 410,000. HepG2 CAGA-GFP viability, ATP luminescence, 18 h. Potency, µM (highest dose often 46.1 µM), for inactives: at the highest dose activity change, negative = cytotoxicity, most hits filed as cytotoxic; further: potency means the concentration at half of the fitted maximal effect
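CellTiter-Glo luminescence gave cytotoxicity after 18 hours at 37 degrees C. The cells were HepG2 CAGA-GFP in 1% FBS DMEM, stimulated with 500 pg/mL TGF-beta after compound addition. %Activity was normalised to no-cell wells (complete cell-killing) and DMSO (no toxicity), and curves were fitted and classified.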
DT40 TDP1 no CPT: qHTS for Inhibitors of human tyrosyl-DNA phosphodiesterase 1 (TDP1): qHTS in cells in absence of CPT; DT40 Tdp1-/- hTDP1 cells, no CPT, ATP luminescence, 48 h; hit rate 15% among 420,000; AID 686978, 2013; Potency, µM (doses to about 46.2 µM), without a hit: top-dose activity change, negative = growth inhibition, hits mostly inhibitors; further: potency means the concentration at half of the fitted maximal effect; on the % scale 0 is the no-effect control and ±100 the full control effect; nearly all actives have a fitted effect of over 55% in size
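A cellular qHTS used chicken DT40 cells lacking endogenous Tdp1 but carrying stably transfected human TDP1. Compounds were applied without camptothecin, and cell growth kinetics were judged by ATP-dependent luminescence after ≥48 hr.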
IL-1B inflam inh: inflammasome signaling inhibition, IL-1 beta readout; THP-1 LPS/ATP IL-1B secretion, AlphaLISA, 16 h; active compounds read low; hit rate 4.7% among 360,000; activity change, % at 57.5 µM; in the data active means activity change below about -50%; inconclusive means mostly about -30% to -49%; further: on the % scale 0 is the no-effect control and ±100 the full control effect
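Secreted IL-1B measured by AlphaLISA bead assay after 16 h compound exposure of THP-1 cells; compounds (final up to 57.5 uM) added 1 h before LPS (250 ng/mL) and ATP (1.25 mM) stimulation; lower signal means less secretion.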
TGFb SMAD3 inh: blocks TGF-b signaling. HepG2 CAGA-GFP TGF-b/SMAD3 reporter, GFP fluorescence, 18 h; TGF-beta stimulated, 500 pg/mL final. Potency, µM (series often up to 46.1 µM), without a hit: top-dose activity, negative = inhibition, usual class: inhibitors. hit rate 1.2% among 410,000. AID 588855; further: potency means the concentration at half of the fitted maximal effect; on the % scale 0 is the no-effect control and ±100 the full control effect; nearly all actives have a fitted effect of over 65% in size
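GFP signal (ex488/em500-530) from TGF-beta-stimulated HEPG2 CAGA-GFP cells, 500 pg/mL final, 18 h at 37 degrees C in DMEM plus 1% FBS, normalized to unstimulated and DMSO-stimulated controls.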
An asterisk follows results filed as active; [ ] = remark or other dose. Compounds with a hit are over-represented: about 18% of the library has one in this group of screens. Unless noted, the call rests on the fitted dose curve; in most records, active means well fitted curve in the direction sought with a large enough effect; inconclusive means small, poorly fitted or top-dose-only effect, or another doubt; inactive means no such curve, though single readings can be large; an effect the other way counts as inactive or inconclusive.

Cc1c(C(=O)N2CCC(C)CC2)c(S(=O)(=O)N(Cc2ccccc2)C(C)(C)C)c(C)n1C was read as TDP1 block 1%, DT40 TDP1 CPT inconclusive, HepG2 tox -27%, DT40 TDP1 no CPT inconclusive and TGFb SMAD3 inh -29%.
For Nc1nc2c(c(=O)[nH]1)N(C=O)[C@H](CNc1ccc(C(=O)N[C@@H](CCC(=O)O)C(=O)O)cc1)CN2 the results were TDP1 block 7%[56.1 µM].
`COc1cc2ccccc2cc1C(=O)N(CCN(C)C)c1nc2ccc(C)cc2s1` gave TDP1 block 8%, DT40 TDP1 CPT inconclusive, HepG2 tox -37%, DT40 TDP1 no CPT inconclusive, IL-1B inflam inh -21 and TGFb SMAD3 inh inconclusive.
CN(CC(=O)Nc1ccccc1Cl)C(=O)COC(=O)Cc1ccc(F)cc1 was read as TDP1 block 5%, DT40 TDP1 CPT -3%, HepG2 tox -6%, DT40 TDP1 no CPT -19%, IL-1B inflam inh 14 and TGFb SMAD3 inh -22%.
For Cc1cc(Cl)ccc1C(=O)C1CCCN(C(=O)c2cnsn2)C1 (configuration not stated) the results were TDP1 block 5%, DT40 TDP1 CPT inconclusive, HepG2 tox -5%, DT40 TDP1 no CPT inconclusive, IL-1B inflam inh 36 and TGFb SMAD3 inh -1%.
`COc1ccc(CNC(=O)C2CCC(=O)N(C3CCCCCC3)C2)c(OC)c1` (configuration not stated) gave DT40 TDP1 CPT 16µM*, HepG2 tox 7%, DT40 TDP1 no CPT 8.2µM*, IL-1B inflam inh 12 and TGFb SMAD3 inh -7%.
Screening CC(=O)N1c2ccc(S(=O)(=O)N3CCC(C(=O)Nc4ccc(C)cn4)CC3)cc2CC1C (configuration not stated) returned TDP1 block 4%, DT40 TDP1 CPT inconclusive, HepG2 tox -32%, DT40 TDP1 no CPT inconclusive, IL-1B inflam inh -19 and TGFb SMAD3 inh inconclusive.
O=C(O)c1cccc(NC(=O)c2cccc(S(=O)(=O)Nc3cccc(F)c3)c2)c1 was read as TDP1 block -1%[12.3 µM], DT40 TDP1 CPT 1%, HepG2 tox 7%, DT40 TDP1 no CPT -17% and TGFb SMAD3 inh 13%.
NS(=O)(=O)Oc1ccccc1 was read as DT40 TDP1 CPT 2%, HepG2 tox -18%, DT40 TDP1 no CPT 5%, IL-1B inflam inh 16 and TGFb SMAD3 inh 1%.
Screening Cc1ccc(S(=O)(=O)Nc2cc(C)cn(Cc3ccc(F)cc3)c2=O)cc1 returned DT40 TDP1 CPT 26µM*, HepG2 tox -3%, DT40 TDP1 no CPT inconclusive, IL-1B inflam inh 5 and TGFb SMAD3 inh -4%.
Screening N#CC1=C(N)Oc2cc3ccccc3cc2C1c1cccs1 (configuration not stated) returned TDP1 block 7%, DT40 TDP1 CPT 11µM*, HepG2 tox -65%, DT40 TDP1 no CPT 11µM*, IL-1B inflam inh 0 and TGFb SMAD3 inh inconclusive.
`Brc1ccc(CNCCCSc2nnnn2-c2ccccc2)cc1` gave TDP1 block 1%, DT40 TDP1 CPT inconclusive, HepG2 tox -92% and DT40 TDP1 no CPT 16µM*.
Screening CO[C@H]1[C@H](NC(=O)c2ccco2)c2ccccc2C12CCN(Cc1ccc3cccc(F)c3n1)CC2 returned DT40 TDP1 CPT -2%[9.04 µM] and DT40 TDP1 no CPT inconclusive.
CCCCOCCCN1CC(=O)N2[C@@H](Cc3c([nH]c4ccccc34)C2(C)C)C1=O was read as DT40 TDP1 CPT inconclusive, HepG2 tox -32%, DT40 TDP1 no CPT 18µM*, IL-1B inflam inh -17 and TGFb SMAD3 inh inconclusive.
O=C(CSc1nnc(CN2CCOCC2)n1-c1ccc(Cl)cc1)Nc1ccc2c(c1)OCO2 was read as TDP1 block 0%, DT40 TDP1 CPT 4%, HepG2 tox -4%, DT40 TDP1 no CPT -2%, IL-1B inflam inh -1 and TGFb SMAD3 inh 5%.
For COc1ccc(C(=O)/C=C/c2cn(CC(O)CN3CCc4ccccc43)c3ccccc23)cc1OC (configuration not stated) the results were TDP1 block 10%, DT40 TDP1 CPT 3.3µM*, HepG2 tox -30%, DT40 TDP1 no CPT 4.1µM* and TGFb SMAD3 inh inconclusive.
For COc1ccc(Cl)cc1C(=O)Nc1nnc2n1CCS2 the results were TDP1 block 4%, DT40 TDP1 CPT -19%, HepG2 tox 0%, DT40 TDP1 no CPT 11% and TGFb SMAD3 inh 15%.
For Cc1nc2c(OCCOc3ccc(F)cc3)cccn2c1N(C)C(=O)CCC1CCCC1 the results were DT40 TDP1 CPT inconclusive, HepG2 tox -25%, DT40 TDP1 no CPT 15µM*, IL-1B inflam inh -23 and TGFb SMAD3 inh inconclusive.
OCCN(CCCn1c(C(F)(F)F)nc2ccccc21)c1nc(CN2CCCCC2)cs1 was read as DT40 TDP1 CPT inconclusive, HepG2 tox 0%, DT40 TDP1 no CPT -23%, IL-1B inflam inh -13 and TGFb SMAD3 inh -26%.
Screening COc1ccccc1NC(=O)CSc1nnc(COc2ccc(Cl)cc2)n1Cc1ccco1 returned TDP1 block 5%, DT40 TDP1 CPT 21µM*, HepG2 tox -26%, DT40 TDP1 no CPT 15µM*, IL-1B inflam inh inconclusive and TGFb SMAD3 inh -2%.
CCOc1ccc2c(c1)OC(c1ccc(C)cc1)(C(F)(F)F)NC2=O (configuration not stated) was read as DT40 TDP1 CPT 1.5µM*, HepG2 tox 5%, DT40 TDP1 no CPT 1.3µM*, IL-1B inflam inh -16 and TGFb SMAD3 inh 0%.
Screening COc1ccc(CCNC(=O)c2nnn(CC(=O)Nc3cccc(F)c3)c2N)cc1OC returned TDP1 block -5%, DT40 TDP1 CPT 4%, HepG2 tox 10%, DT40 TDP1 no CPT -1%, IL-1B inflam inh -98* and TGFb SMAD3 inh -2%.
Cc1ccc([N+](=O)[O-])cc1-c1ccc(/C=N/NC(=O)c2cc3c(ccc4ccccc43)o2)o1 was read as TDP1 block 3%, DT40 TDP1 CPT inconclusive, HepG2 tox 3%, DT40 TDP1 no CPT 8.2µM*, IL-1B inflam inh 2 and TGFb SMAD3 inh -31%.
Screening Cn1c(N)c(C(=O)CSc2nnc(Cc3cccs3)n2C2CC2)c(=O)n(C)c1=O returned TDP1 block 0%, DT40 TDP1 CPT -12%, HepG2 tox 10%, DT40 TDP1 no CPT -14%, IL-1B inflam inh 1 and TGFb SMAD3 inh 1%.
Screening CC1CCN(CC(=O)Nc2ccc(C(=O)N3CCCCC3)cc2)CC1 returned TDP1 block 4%, DT40 TDP1 CPT -23%, HepG2 tox -7%, DT40 TDP1 no CPT inconclusive, IL-1B inflam inh -8 and TGFb SMAD3 inh -13%.
